The values below come from PubChem BioAssay (NCATS).

Common to all, as to experiment: qHTS profiling for inhibitors of Plasmodium falciparum proliferation (AID 504749); also: nearly all actives have a fitted effect of over 60% in size
What all share (conditions): P. falciparum in erythrocytes, SYBR Green DNA, 72 h; series mostly up to 28.7 µM
A general note: Quantitative high-throughput screening tests each substance at several concentrations.

For one test, the system named is CP215. Put shortly: (§1)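 P. falciparum-infected erythrocytes (0.3% parasitemia, 2.5% hematocrit final) were exposed to compounds for 72 h at 37 C in 5% CO2, then lysed with SYBR Green buffer overnight at room temperature; parasite DNA fluorescence was normalized to artemisinin and DMSO controls.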
In a further test the test system is CP217. The procedure, abridged: as §1
In the next test the test system is CP237. The procedure, abridged: as §1
Another test has as its system CP238. Put shortly: as §1
The subject of another test is CP247. Put shortly:
as §1

The next test concerns CP250. The procedure, abridged: as §1
For a further test, the system named is CP252. Put shortly: as §1
The test system of a further test is CP256. Put shortly: as §1
Another test concerns CP260. The procedure, abridged:
as §1

For the next test, the system named is CP262. Put shortly:
as §1

The test system of a further test is CP265. Put shortly: as §1
The test system of a further test is CP266. The procedure, abridged:
as §1

A further test deals with CP268. Put shortly: as §1
In the next test the test system is CP269. The procedure, abridged: as §1
A further test relates to CP286. Put shortly:
as §1

Another test has as its system CP291. The procedure, abridged:
as §1

A further test deals with CP297. The procedure, abridged:
as §1

The next test has as its system CP305. The procedure, abridged: as §1
The next test relates to CP315. Put shortly: as §1
A further test has as its system CP325. Put shortly: as §1

Results filed as inconclusive are left out. Activity calls are given as the source filed them. Calls follow the shape of the dose curve; as a rule, active = well fitted inhibition curve with a large enough effect; inconclusive = small, poorly fitted or top-dose-only effect; inactive = flat fitted curve, though single readings scatter.
Potency is read from the fitted curve at half-maximal effect.

For the compound `CC[N+](C)(C)Cc1ccccc1Br`, the Potency entry in the test with CP215, in the test with CP217, with CP237, with CP238, with CP247 and in the test on CP250 was “inactive” each time. Moreover, the Potency entry in the test on CP252, in the test with CP256, with CP260, in the test on CP262, with CP265 and in the test with CP266 was “inactive” in each case. Moreover, the Potency result with CP268, in the test on CP269, in the test with CP286, in the test with CP291, with CP297 and with CP305 was “inactive” in each case. In addition, the Potency entry in the test on CP315 and in the test with CP325 was “inactive” throughout.

As for `C[C@@H]1CCC2[C@@H](C)[C@@H](O)O[C@@H]3O[C@@]4(C)CC[C@@H]1[C@@]23OO4` (stereo partly drawn), the Potency with CP215 was 4.8 nM (active); with CP217, 2.8 nM (active); in the test on CP237 it was 1.6 nM (active); in the test with CP238, 2.2 nM (active); in the test with CP247 it was 3.2 nM (active); with CP250, 2.8 nM (active). For the same compound, the Potency in the test on CP252 is 2.5 nM (active); in the test on CP256 it was 2.2 nM (active); in the test on CP260, 1.3 nM (active); with CP262, 6 nM (active); with CP265 it was 0.9 nM (active); with CP266, 7.6 nM (active). Further, the Potency was 3.8 nM (active) in the test with CP268; 4.8 nM (active) in the test on CP269; 2.5 nM (active) in the test with CP286; 4.3 nM (active) in the test with CP291; 4.8 nM (active) with CP297; 3.8 nM (active) in the test on CP305. Further, the values for the Potency in the test on CP315 and in the test on CP325 were 6.7 nM (active) and 4.8 nM (active), respectively.

As for `Cc1cc(C(=O)NNCc2ccccc2)no1`, the Potency result in the test with CP215, in the test with CP217, in the test on CP237, in the test on CP238, with CP247 and in the test with CP250 was “inactive” throughout. The Potency entry in the test with CP252, in the test on CP256, in the test on CP260, in the test on CP262, with CP265 and in the test with CP266 was “inactive” each time. The Potency entry in the test on CP268, with CP269, in the test on CP286, in the test with CP291, in the test with CP297 and in the test on CP305 was “inactive” throughout. Besides, the Potency entry in the test on CP315 and with CP325 was “inactive” in each case.

In the case of `CC(O)CO` (stereo not drawn), the Potency entry in the test on CP215, in the test with CP217, with CP237, with CP238, in the test with CP247 and in the test with CP250 was “inactive” each time. The Potency result with CP252, in the test with CP256, in the test on CP260, in the test on CP262, with CP265 and in the test with CP266 was “inactive” each time. The Potency result with CP268, in the test on CP269, with CP286, with CP291, in the test with CP297 and in the test on CP305 was “inactive” each time. In addition, the Potency result with CP315 and in the test on CP325 was “inactive” each time.

With `C[C@]12O[C@H](C[C@]1(O)CO)n1c3ccccc3c3c4c(c5c6ccccc6n2c5c31)CNC4=O`, the Potency in the test with CP215 is 426 nM (active); with CP217 it was 316 nM (active); in the test with CP237 it was 224 nM (active); in the test on CP238 it was 282 nM (active); in the test with CP247, 224 nM (active); in the test with CP250, 251 nM (active). The Potency in the test on CP252 was 316 nM (active); in the test with CP256, 398 nM (active); in the test with CP260, 224 nM (active); in the test on CP262, 426 nM (active); in the test with CP265, 447 nM (active); in the test with CP266 it was 675 nM (active). Moreover, the Potency with CP268 is 536 nM (active); in the test with CP269, 269 nM (active); with CP286 it was 224 nM (active); with CP291 it was 338 nM (active); in the test on CP297, 379 nM (active); with CP305 it was 601 nM (active). The Potency in the test on CP315 was 426 nM (active); in the test with CP325, 536 nM (active).

For `C[C@H]1C[C@H]2[C@@H]3CCC4=CC(=O)C=C[C@]4(C)[C@@]3(F)[C@@H](O)C[C@]2(C)[C@@]1(O)C(=O)CO`, the Potency result in the test on CP215, in the test with CP217, in the test with CP237, with CP238, in the test on CP247 and in the test with CP250 was “inactive” throughout. Also, the Potency result in the test on CP252, with CP256, with CP260, in the test with CP262, with CP265 and in the test on CP266 was “inactive” throughout. The Potency result with CP268, in the test on CP269, in the test with CP286, in the test on CP291, in the test with CP297 and in the test on CP305 was “inactive” throughout. The Potency result in the test with CP315 and in the test on CP325 was “inactive” throughout.

With `CC1(C)S[C@@H]2[C@H](NC(=O)[C@@H](NC(=O)N3CCNC3=O)c3ccccc3)C(=O)N2[C@H]1C(=O)O`, the Potency entry in the test with CP215, with CP217, in the test on CP237, in the test on CP238, in the test with CP247 and in the test with CP250 was “inactive” throughout. In addition, the Potency result with CP252, with CP256, in the test on CP260, with CP262, in the test on CP265 and in the test on CP266 was “inactive” in each case. For the same compound, the Potency entry in the test on CP268, with CP269, in the test with CP286, in the test with CP291, with CP297 and in the test on CP305 was “inactive” in each case. Moreover, the Potency result in the test with CP315 and in the test with CP325 was “inactive” throughout.

For the compound `CCOC(C)=O`, the Potency entry in the test with CP215, with CP217, in the test with CP237, in the test on CP238, in the test on CP247 and in the test with CP250 was “inactive” in each case. Also, the Potency entry in the test with CP252, with CP256, in the test with CP260, with CP262, in the test with CP265 and with CP266 was “inactive” each time. Besides, the Potency result in the test on CP268, in the test with CP269, in the test on CP286, in the test on CP291, in the test with CP297 and in the test with CP305 was “inactive” throughout. Moreover, the Potency result in the test with CP315 and with CP325 was “inactive” each time.

Take `C#CCOc1ccc2c(C)cc(=O)oc2c1`: the Potency result with CP215, in the test on CP217, with CP237, in the test on CP238, in the test on CP247 and in the test on CP250 was “inactive” throughout. Also, the Potency entry with CP252, with CP256, in the test on CP260, with CP262, in the test on CP265 and in the test with CP266 was “inactive” throughout. Also, the Potency result in the test on CP268, in the test with CP269, with CP286, with CP291, in the test with CP297 and in the test on CP305 was “inactive” each time. Besides, the Potency entry with CP315 and in the test on CP325 was “inactive” each time.

In the case of `CC1=C(/C=C/C(C)=C/C=C/C(C)=C/C=C/C=C(C)/C=C/C=C(C)/C=C/C2=C(C)CCCC2(C)C)C(C)(C)CCC1`, the Potency entry in the test with CP215, in the test on CP217, in the test with CP237, in the test with CP238, in the test on CP247 and with CP250 was “inactive” in each case. In addition, the Potency entry with CP252, in the test on CP256, with CP260, with CP262, in the test on CP265 and with CP268 was “inactive” in each case. In addition, the Potency entry in the test with CP269, in the test on CP286, with CP291, in the test with CP297, with CP305 and with CP315 was “inactive” in each case. The Potency result with CP325 was “inactive”.

Turning to `O=CCCCC=O`, the Potency result in the test on CP215, in the test with CP217, with CP237, in the test on CP238, in the test with CP247 and in the test on CP250 was “inactive” each time. The Potency result in the test with CP252, with CP256, with CP262, with CP265, in the test with CP266 and in the test on CP268 was “inactive” each time. Moreover, the Potency result in the test on CP269, in the test with CP286, in the test on CP291, in the test with CP297, in the test on CP305 and in the test on CP315 was “inactive” in each case. Also, in the test on CP325, the Potency result was “inactive”.
